Seven sequences from paper PMC7862700, “An all-to-all approach to the identification of sequence-specific readers for epigenetic DNA modifications on cytosine” can be followed below.

What all share (test): DAPPL (digital affinity profiling via proximity ligation, sequencing); 10 mM Tris-HCl pH 7.5, 50 mM NaCl, 1 mM DTT, 4% glycerol, room temperature, 30 min; GST-TFs on glutathione beads, 16-mer random dsDNA library, 0.1% formaldehyde crosslink after washing; high values mean tight binding
Conditions in all cases: protein: recombinant; tags: N-terminal GST; dsDNA, one strand shown

For one test, the target named is T1, ERF (Homo sapiens, UniProt P50548 1-548).
T1 sequence: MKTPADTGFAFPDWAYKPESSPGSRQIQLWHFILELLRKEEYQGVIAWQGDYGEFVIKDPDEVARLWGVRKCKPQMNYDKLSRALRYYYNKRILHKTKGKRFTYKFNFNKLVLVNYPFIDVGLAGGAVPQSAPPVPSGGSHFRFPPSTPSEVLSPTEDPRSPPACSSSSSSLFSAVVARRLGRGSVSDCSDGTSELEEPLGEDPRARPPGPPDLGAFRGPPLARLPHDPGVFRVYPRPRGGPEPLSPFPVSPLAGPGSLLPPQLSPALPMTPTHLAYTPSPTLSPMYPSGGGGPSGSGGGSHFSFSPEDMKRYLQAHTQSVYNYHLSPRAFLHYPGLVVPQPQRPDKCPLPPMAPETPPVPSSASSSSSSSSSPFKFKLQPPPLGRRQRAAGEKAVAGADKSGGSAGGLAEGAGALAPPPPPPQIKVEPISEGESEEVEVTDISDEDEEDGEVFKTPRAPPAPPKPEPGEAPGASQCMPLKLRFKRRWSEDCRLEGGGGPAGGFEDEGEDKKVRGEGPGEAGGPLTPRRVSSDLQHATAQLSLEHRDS
The gist of the method: (§1)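 Pools were built from human transcription factors expressed in yeast as GST fusions, captured on glutathione beads and DNA-barcoded, along with a tag-only sample. Incubation with 200 nmole of a 16-mer random double-stranded DNA library lasted 30 min at room temperature in Tris/NaCl/DTT/glycerol buffer, and was followed by washing, 0.1% formaldehyde crosslinking, proximity ligation, PCR amplification and Illumina NextSeq500 sequencing. Binding signal is the quotient of each hexamer's read frequency for a factor and its frequency for the tag-only sample.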

In a further test the target is T2, ETV3L (Homo sapiens, UniProt Q6ZN32 1-361).
T2 sequence: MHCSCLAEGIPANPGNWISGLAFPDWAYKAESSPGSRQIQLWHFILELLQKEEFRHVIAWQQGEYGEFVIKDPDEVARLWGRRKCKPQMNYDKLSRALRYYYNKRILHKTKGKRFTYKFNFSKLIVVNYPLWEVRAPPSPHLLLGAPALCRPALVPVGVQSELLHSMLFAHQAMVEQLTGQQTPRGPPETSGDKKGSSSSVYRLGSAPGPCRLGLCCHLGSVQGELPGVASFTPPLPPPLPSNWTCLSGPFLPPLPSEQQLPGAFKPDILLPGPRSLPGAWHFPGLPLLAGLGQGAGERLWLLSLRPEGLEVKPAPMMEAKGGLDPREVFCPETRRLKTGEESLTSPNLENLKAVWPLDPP
The gist of the method:
as §1

For another test, the target named is T3, ETS2 (Homo sapiens, UniProt P15036 1-469).
T3 sequence: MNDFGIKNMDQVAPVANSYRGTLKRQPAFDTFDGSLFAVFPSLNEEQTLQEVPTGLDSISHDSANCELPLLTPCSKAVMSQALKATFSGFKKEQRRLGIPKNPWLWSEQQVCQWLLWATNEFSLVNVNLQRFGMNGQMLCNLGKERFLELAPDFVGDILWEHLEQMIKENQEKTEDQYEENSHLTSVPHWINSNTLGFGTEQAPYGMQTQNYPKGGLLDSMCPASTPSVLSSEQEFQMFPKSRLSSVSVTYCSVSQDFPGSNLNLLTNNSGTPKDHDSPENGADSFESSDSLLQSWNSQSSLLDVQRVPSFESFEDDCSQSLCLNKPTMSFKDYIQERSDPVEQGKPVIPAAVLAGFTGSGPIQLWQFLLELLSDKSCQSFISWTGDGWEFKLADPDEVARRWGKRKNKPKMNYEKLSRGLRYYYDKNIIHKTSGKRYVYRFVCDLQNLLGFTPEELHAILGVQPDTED
The gist of the method: as §1

For a further test, the target named is T4, SPDEF (Homo sapiens, UniProt O95238 1-335).
T4 sequence: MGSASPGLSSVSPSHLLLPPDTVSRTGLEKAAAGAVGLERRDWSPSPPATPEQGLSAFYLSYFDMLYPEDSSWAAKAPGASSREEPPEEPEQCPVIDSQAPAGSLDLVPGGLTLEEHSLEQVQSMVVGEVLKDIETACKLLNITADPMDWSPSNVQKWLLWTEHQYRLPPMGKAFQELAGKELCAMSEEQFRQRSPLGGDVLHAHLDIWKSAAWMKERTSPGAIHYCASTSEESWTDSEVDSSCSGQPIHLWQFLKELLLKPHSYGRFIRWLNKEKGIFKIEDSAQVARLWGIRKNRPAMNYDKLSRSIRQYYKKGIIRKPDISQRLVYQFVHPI
The gist of the method:
as §1

The next test has as its target T5, ETV7 (Homo sapiens, UniProt Q9Y603 1-341).
T5 sequence: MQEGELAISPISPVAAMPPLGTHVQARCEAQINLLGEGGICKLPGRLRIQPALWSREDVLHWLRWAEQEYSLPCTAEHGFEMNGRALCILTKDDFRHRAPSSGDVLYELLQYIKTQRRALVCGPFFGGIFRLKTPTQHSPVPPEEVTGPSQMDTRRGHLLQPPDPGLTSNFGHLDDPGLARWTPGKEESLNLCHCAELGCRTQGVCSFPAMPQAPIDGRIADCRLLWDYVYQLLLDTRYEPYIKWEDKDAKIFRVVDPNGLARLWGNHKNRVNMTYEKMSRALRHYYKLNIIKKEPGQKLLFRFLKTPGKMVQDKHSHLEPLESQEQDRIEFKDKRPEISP
The gist of the method:
as §1

The target in another test is T6, ELF5 (Homo sapiens, UniProt Q9UKW6-2 1-255).
T6 sequence: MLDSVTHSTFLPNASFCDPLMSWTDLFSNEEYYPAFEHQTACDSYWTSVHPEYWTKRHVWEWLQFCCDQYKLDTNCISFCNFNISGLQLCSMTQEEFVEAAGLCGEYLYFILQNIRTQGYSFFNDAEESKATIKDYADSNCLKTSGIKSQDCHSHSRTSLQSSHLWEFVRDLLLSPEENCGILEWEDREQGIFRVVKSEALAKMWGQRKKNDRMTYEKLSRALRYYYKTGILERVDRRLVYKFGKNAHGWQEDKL
The gist of the method:
as §1

For another test, the target named is T7, ETV3 (Homo sapiens, UniProt P41162-2 1-143).
T7 sequence: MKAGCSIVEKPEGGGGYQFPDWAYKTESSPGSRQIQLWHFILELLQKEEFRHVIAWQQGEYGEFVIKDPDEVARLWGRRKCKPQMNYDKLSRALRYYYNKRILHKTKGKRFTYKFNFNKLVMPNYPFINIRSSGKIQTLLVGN
The gist of the method:
as §1

A further test addresses ETV6 (Homo sapiens, UniProt P41212 1-452). The gist of the method: as §1

Chain of ETV6 (P41212 whole entry): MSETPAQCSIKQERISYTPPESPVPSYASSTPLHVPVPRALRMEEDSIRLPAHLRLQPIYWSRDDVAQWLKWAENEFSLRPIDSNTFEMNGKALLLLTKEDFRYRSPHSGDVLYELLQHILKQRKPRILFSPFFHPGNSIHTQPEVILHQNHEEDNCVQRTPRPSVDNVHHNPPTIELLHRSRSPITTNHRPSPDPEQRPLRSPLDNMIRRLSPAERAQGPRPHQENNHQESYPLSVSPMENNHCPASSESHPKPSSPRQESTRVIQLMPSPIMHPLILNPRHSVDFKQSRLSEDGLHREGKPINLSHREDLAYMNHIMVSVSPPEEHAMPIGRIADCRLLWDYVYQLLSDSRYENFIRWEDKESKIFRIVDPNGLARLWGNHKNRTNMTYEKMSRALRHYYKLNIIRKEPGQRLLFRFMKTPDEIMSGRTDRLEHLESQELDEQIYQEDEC

CCCCCG: the binding signal is 1.17 fold enrichment (6-mer frequency, TF over GST control) in the test with ERF; 1.13 fold enrichment (6-mer frequency, TF over GST control) with ETV3L; 1.06 fold enrichment (6-mer frequency, TF over GST control) with ETS2; 1.13 fold enrichment (6-mer frequency, TF over GST control) with SPDEF; 1.05 fold enrichment (6-mer frequency, TF over GST control) in the test with ETV7; 1.07 fold enrichment (6-mer frequency, TF over GST control) in the test with ELF5. In addition, the binding signal in the test with ETV3 was 1.22 fold enrichment (6-mer frequency, TF over GST control); with ETV6, 1.12 fold enrichment (6-mer frequency, TF over GST control).
Turning to GTACCT, the binding signal is 1.19 fold enrichment (6-mer frequency, TF over GST control) in the test with ERF; 1.19 fold enrichment (6-mer frequency, TF over GST control) with ETV3L; 1.21 fold enrichment (6-mer frequency, TF over GST control) in the test with ETS2; 1.27 fold enrichment (6-mer frequency, TF over GST control) with SPDEF; 1.2 fold enrichment (6-mer frequency, TF over GST control) with ETV7; 1.31 fold enrichment (6-mer frequency, TF over GST control) in the test with ELF5. For the same sequence, the binding signal in the test with ETV3 was 1.14 fold enrichment (6-mer frequency, TF over GST control); with ETV6, 1.19 fold enrichment (6-mer frequency, TF over GST control).
With CGACCG, the binding signal is 1.17 fold enrichment (6-mer frequency, TF over GST control) with ERF; 1.28 fold enrichment (6-mer frequency, TF over GST control) with ETV3L; 1.22 fold enrichment (6-mer frequency, TF over GST control) with ETS2; 1.22 fold enrichment (6-mer frequency, TF over GST control) with SPDEF; 1.13 fold enrichment (6-mer frequency, TF over GST control) with ETV7; 1.12 fold enrichment (6-mer frequency, TF over GST control) with ELF5. Further, the binding signal was 1.12 fold enrichment (6-mer frequency, TF over GST control) in the test with ETV3 and 1.18 fold enrichment (6-mer frequency, TF over GST control) in the test with ETV6.
With ATTGTC, the binding signal with ERF is 1.23 fold enrichment (6-mer frequency, TF over GST control); with ETV3L it was 1.14 fold enrichment (6-mer frequency, TF over GST control); in the test with ETS2, 1.17 fold enrichment (6-mer frequency, TF over GST control); with SPDEF it was 1.17 fold enrichment (6-mer frequency, TF over GST control); with ETV7, 1.23 fold enrichment (6-mer frequency, TF over GST control); with ELF5 it was 1.2 fold enrichment (6-mer frequency, TF over GST control). The binding signal with ETV3 was 1.22 fold enrichment (6-mer frequency, TF over GST control); in the test with ETV6 it was 1.13 fold enrichment (6-mer frequency, TF over GST control).
On to GTACTC, for which the binding signal is 1.06 fold enrichment (6-mer frequency, TF over GST control) with ERF; 1.15 fold enrichment (6-mer frequency, TF over GST control) with ETV3L; 1.13 fold enrichment (6-mer frequency, TF over GST control) with ETS2; 1.02 fold enrichment (6-mer frequency, TF over GST control) in the test with SPDEF; 1 fold enrichment (6-mer frequency, TF over GST control) with ETV7; 1.12 fold enrichment (6-mer frequency, TF over GST control) in the test with ELF5. Moreover, the binding signal in the test with ETV3 was 1.11 fold enrichment (6-mer frequency, TF over GST control); with ETV6 it was 1.14 fold enrichment (6-mer frequency, TF over GST control).
On to GTACTA, for which the binding signal is 1.21 fold enrichment (6-mer frequency, TF over GST control) in the test with ERF; 1.05 fold enrichment (6-mer frequency, TF over GST control) with ETV3L; 1.13 fold enrichment (6-mer frequency, TF over GST control) with ETS2; 1.1 fold enrichment (6-mer frequency, TF over GST control) with SPDEF; 1.09 fold enrichment (6-mer frequency, TF over GST control) with ETV7; 1.13 fold enrichment (6-mer frequency, TF over GST control) with ELF5. Also, the binding signal with ETV3 was 1.09 fold enrichment (6-mer frequency, TF over GST control); with ETV6, 1.15 fold enrichment (6-mer frequency, TF over GST control).
As for GCCTCC, the binding signal with ERF was 1.39 fold enrichment (6-mer frequency, TF over GST control); in the test with ETV3L, 1.27 fold enrichment (6-mer frequency, TF over GST control); with ETS2 it was 1.27 fold enrichment (6-mer frequency, TF over GST control); in the test with SPDEF it was 1.3 fold enrichment (6-mer frequency, TF over GST control); in the test with ETV7 it was 1.29 fold enrichment (6-mer frequency, TF over GST control); in the test with ELF5, 1.29 fold enrichment (6-mer frequency, TF over GST control). The binding signal with ETV3 is 1.24 fold enrichment (6-mer frequency, TF over GST control); with ETV6 it was 1.16 fold enrichment (6-mer frequency, TF over GST control).
